Assay outcomes (PubChem)
Rows were chosen to be rich in hits. Some 2.9% of all compounds tested hit in one or more screens of this group.
ADAM10 inh – inhibitors of human ADAM10; 370,000 tested, 0.62% active; AID 720582; inhibition, % at 7 µM; recombinant ADAM10, EDANS/DABCYL FRET peptide cleavage, 3 h;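 active = inhibition above a per-campaign cutoff equal to the mean of compounds falling between control-based bounds plus 3 SD, cut at about 20% in these data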;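 also: 0% = DMSO wells while the 100% control is not disclosed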
PLC-gamma1 inh – inhibitors of human phospholipase C gamma1; 370,000 tested, 0.84% active; P19174; purified PLC-gamma1, fluorogenic substrate, fluorescence; AID 720700; inhibition, % at 12.2 µM; in the data active = inhibition above about 9.5%
ADAM17 inh – inhibitors of human ADAM17; P78536; recombinant ADAM17, EDANS/DABCYL FRET peptide cleavage; inhibition, % at 6.95 µM; 370,000 tested, 0.83% active; AID 720648;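 active = inhibition above the mean of compounds lying between control limits plus 3 SD, set per campaign, cut at about 8.5% in these data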;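 also: 0% = DMSO-only wells as the low control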
proKLK7 act – proKLK7 (human) activation, primary screen | P49862 | 370,000 tested, 0.9% active | AID 652039 | purified proKLK7, EDANS-DABCYL substrate fluorescence; 100% is mature enzyme control, 0% vehicle | activation, % at 7 µM;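 active = activation above the mean of all tested compounds plus 3 SD, computed per campaign excluding outliers beyond control limits, cut at about 13% in these data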
PLCb3 inh – inhibitors of human phospholipase C beta3 | 370,000 tested, 0.18% active | inhibition, % at 12.2 µM | Q01970 | Purified PLC-beta3, fluorogenic substrate, fluorescence; in the data active = inhibition above about 11%;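 also: 0% = median of compound wells on plate and 100% = full blocker control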
Target sequence (Q01970 whole entry, looked up): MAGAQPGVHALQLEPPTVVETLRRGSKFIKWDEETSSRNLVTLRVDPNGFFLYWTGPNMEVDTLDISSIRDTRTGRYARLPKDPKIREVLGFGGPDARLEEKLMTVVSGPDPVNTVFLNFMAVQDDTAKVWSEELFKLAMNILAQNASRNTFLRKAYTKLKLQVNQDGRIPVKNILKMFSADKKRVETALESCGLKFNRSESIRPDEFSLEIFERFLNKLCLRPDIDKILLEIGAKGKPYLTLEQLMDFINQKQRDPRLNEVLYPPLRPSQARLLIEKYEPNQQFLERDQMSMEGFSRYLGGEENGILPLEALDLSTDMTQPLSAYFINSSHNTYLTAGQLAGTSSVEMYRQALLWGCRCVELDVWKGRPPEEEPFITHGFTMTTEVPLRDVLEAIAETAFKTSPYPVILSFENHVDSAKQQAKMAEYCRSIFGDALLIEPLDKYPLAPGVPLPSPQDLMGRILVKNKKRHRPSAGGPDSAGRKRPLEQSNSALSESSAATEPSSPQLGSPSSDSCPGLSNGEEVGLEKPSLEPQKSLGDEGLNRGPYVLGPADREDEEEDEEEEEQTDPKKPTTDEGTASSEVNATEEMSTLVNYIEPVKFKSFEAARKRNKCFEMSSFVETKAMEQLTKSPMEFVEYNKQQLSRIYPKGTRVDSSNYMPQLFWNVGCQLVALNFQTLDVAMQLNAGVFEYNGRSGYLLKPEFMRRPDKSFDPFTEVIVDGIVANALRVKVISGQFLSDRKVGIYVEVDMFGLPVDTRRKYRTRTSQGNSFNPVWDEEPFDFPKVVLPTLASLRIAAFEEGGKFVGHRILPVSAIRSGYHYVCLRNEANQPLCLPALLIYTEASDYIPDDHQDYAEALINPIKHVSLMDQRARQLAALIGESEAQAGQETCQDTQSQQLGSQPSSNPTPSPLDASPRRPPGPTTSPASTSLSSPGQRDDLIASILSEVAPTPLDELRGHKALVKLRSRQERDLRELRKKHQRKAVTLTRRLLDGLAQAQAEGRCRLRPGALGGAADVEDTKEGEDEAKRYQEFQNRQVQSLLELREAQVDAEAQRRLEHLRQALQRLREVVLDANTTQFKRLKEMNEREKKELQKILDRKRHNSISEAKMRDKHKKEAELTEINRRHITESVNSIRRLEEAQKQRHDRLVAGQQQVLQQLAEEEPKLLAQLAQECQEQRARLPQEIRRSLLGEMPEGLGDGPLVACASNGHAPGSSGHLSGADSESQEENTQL
KLK7 act conf – confirmation of human kallikrein-7 zymogen activators; shares compounds with proKLK7 act; purified proKLK7, EDANS-DABCYL substrate fluorescence; scaled: vehicle 0, mature enzyme 100; activation, % at 7 µM; 3,200 tested, 68% active;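 active = activation, as change over the incubation, above the mean of all tested compounds plus 3 SD, cut at about 13% in these data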
EDANS interfere – counter-screen for kallikrein-7 activators: EDANS-DABCYL optical interference; shares compounds with proKLK7 act; EDANS-DABCYL substrate fluorescence interference, no enzyme, 4 h; solvent 0%, active enzyme control 100%; activation, % at 7 µM; 3,200 tested, 80% active;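 active = activation above the all-compound mean plus 3 SD, ignoring values outside control-based bounds, cut at about 4.8% in these data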;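 also: value is the 4 h activation minus the activation read at time zero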
K7 EDANS ctr – EDANS fluorescence interference in dose response, no enzyme; EC50, µM; shares compounds with proKLK7 act; 250 tested, 20% active; EDANS-DABCYL peptide fluorescence interference;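 active = compounds that raise the fluorescence signal in this interference counterscreen, with EC50 at or below 10 µM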;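 also: intact quenched peptide substrate alone read at 355 nm excitation and 520 nm emission; signal is fluorescence gain from T0 to T4 after four hours at room temperature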
* hit, by the source's call.

`CCCCNC(=O)C[C@H]1C[C@@]2(C(=O)OC)C(=C[C@H](C3CCCC3)O[C@@H]2C)N(Cc2ccc(Cl)cc2Cl)C1=O` gave ADAM10 inh -0.2, PLC-gamma1 inh 2.2, ADAM17 inh -3.0, proKLK7 act 0.3 and PLCb3 inh 1.8.
Screening COc1ccc(N=Nc2ccc(O)c3ncccc23)cc1 returned ADAM10 inh -3.8, PLC-gamma1 inh 0.3, ADAM17 inh -3.0, proKLK7 act 0.0 and PLCb3 inh -2.9.
CCOC(=O)[C@@]12CN(C(=O)OC(C)(C)C)CC=C1N(Cc1ccc(OC)cc1)C(=O)[C@H]2CC(=O)NCCC(C)C was read as ADAM10 inh 1.6, PLC-gamma1 inh -2.0, ADAM17 inh 0.7, proKLK7 act -0.4 and PLCb3 inh 1.1.
For CSCC[C@H](NC(=O)COc1cc2c(c3oc(=O)c(C)c(C)c13)CCC(C)(C)O2)C(=O)O the results were ADAM10 inh inactive, PLC-gamma1 inh inactive, ADAM17 inh inactive, proKLK7 act 57.1*, PLCb3 inh inactive, KLK7 act conf 67.3* and EDANS interfere 72.8*.
For N#Cc1c(N)n(CCNC(=O)c2ccccc2)c2nc3ccccc3nc12 the results were ADAM10 inh inactive, PLC-gamma1 inh inactive, ADAM17 inh inactive, proKLK7 act 42.1*, PLCb3 inh inactive, KLK7 act conf 68.5* and EDANS interfere 59.2*.
For Cc1coc2c1c(C)cc1oc(=O)c(CC(=O)NCC(=O)NCC(=O)O)c(C)c12 the results were ADAM10 inh inactive, PLC-gamma1 inh inactive, ADAM17 inh -319.0, proKLK7 act 10.4 and PLCb3 inh inactive.
Nc1ccc2nc(-c3cccs3)[nH]c2c1 was read as ADAM10 inh inactive, PLC-gamma1 inh inactive, ADAM17 inh inactive, proKLK7 act 73.0*, PLCb3 inh inactive, KLK7 act conf 67.1* and EDANS interfere 69.2*.
CN1CCN(c2c(F)cc3c(=O)c(C(=O)O)cn4c3c2SCC4)CC1 was read as ADAM10 inh inactive, PLC-gamma1 inh inactive, ADAM17 inh -172.5, proKLK7 act 98.0*, PLCb3 inh inactive, KLK7 act conf 35.1* and EDANS interfere 43.0*.
C[C@]12c3[nH]c4cc(-c5ccco5)ccc4c3CCN1C(=O)[C@@H](CC(=O)NCCc1ccccn1)C[C@@H]2C(=O)N1CCOCC1 was read as ADAM10 inh inactive, PLC-gamma1 inh inactive, ADAM17 inh -172.5, proKLK7 act 112.8*, PLCb3 inh inactive, KLK7 act conf 52.1* and EDANS interfere 67.9*.
`CC(C)C[C@H](NC(=O)c1[nH]cnc1C(=O)N[C@@H](Cc1ccccc1)C(=O)OCc1ccccc1)C(=O)OC(C)(C)C` gave ADAM10 inh 16.7, PLC-gamma1 inh 4.5, ADAM17 inh 3.4, proKLK7 act -0.2 and PLCb3 inh 8.7.
Screening Cc1cccc(C)c1-n1nnnc1C1(C)CCC(=O)N1C1CC1 (stereo not drawn) returned ADAM10 inh -13.7, PLC-gamma1 inh -0.3, ADAM17 inh -0.8, proKLK7 act 0.5 and PLCb3 inh -0.5.
For Clc1ccc([C@H]2OC[C@@]3(CNCCN4CCOCC4)CS[C@H](c4ccc(Cl)cc4)N23)cc1 the results were ADAM10 inh 4.3, PLC-gamma1 inh 0.7, ADAM17 inh 0.6, proKLK7 act -0.3 and PLCb3 inh 4.1.
Screening N#Cc1c(N)n(-c2cccc(C(=O)O)c2)c2nc3ccccc3nc12 returned ADAM10 inh inactive, PLC-gamma1 inh inactive, ADAM17 inh inactive, proKLK7 act 61.8*, PLCb3 inh inactive, KLK7 act conf 68.1* and EDANS interfere 65.1*.
CCc1c(C)c2cc(Cl)c(O)c(CN3CCCCC3)c2oc1=O was read as ADAM10 inh inactive, PLC-gamma1 inh inactive, ADAM17 inh inactive, proKLK7 act 51.1*, PLCb3 inh inactive, KLK7 act conf 69.0* and EDANS interfere 71.6*.
`CCOC(=O)[C@@]12CCCC=C1N(CCc1ccc(Cl)cc1)C(=O)[C@H]2CC(=O)NCCCCc1ccccc1` gave ADAM10 inh 9.1, PLC-gamma1 inh 0.7, ADAM17 inh 5.2, proKLK7 act -0.5 and PLCb3 inh -2.0.
CCCCN(CC)C(=O)c1cc2cc3ccc(OC)cc3nc2o1 was read as ADAM10 inh inactive, PLC-gamma1 inh -191.5, ADAM17 inh -372.2, proKLK7 act 13.0*, PLCb3 inh -225.3, KLK7 act conf -4.7 and EDANS interfere 0.3.
CC(=O)Oc1ccc2c3c(c(=O)oc2c1C)CCCC3 was read as ADAM10 inh -125.7, PLC-gamma1 inh -324.0, ADAM17 inh -54.6, proKLK7 act 167.9*, PLCb3 inh -376.8, KLK7 act conf 531.1* and EDANS interfere 499.6*.
`Cc1cc(C)c(S(=O)(=O)N2CCOCC2)c(C)c1N(C)S(=O)(=O)c1ccccc1` gave ADAM10 inh 5.1, PLC-gamma1 inh 0.5, ADAM17 inh 0.6, proKLK7 act 0.7 and PLCb3 inh -2.8.
Screening Cc1ccc(-c2cnc(-c3ccncc3)o2)cc1 returned ADAM10 inh inactive, PLC-gamma1 inh inactive, ADAM17 inh inactive, proKLK7 act 73.7*, PLCb3 inh inactive, KLK7 act conf 65.0* and EDANS interfere 69.8*.
Screening N#Cc1c(N)n(CCNC(=O)c2cccs2)c2nc3ccccc3nc12 returned ADAM10 inh inactive, PLC-gamma1 inh inactive, ADAM17 inh inactive, proKLK7 act 53.2*, PLCb3 inh inactive, KLK7 act conf 70.6* and EDANS interfere 82.2*.
Cn1c(=O)c2cc(NC(=O)Cc3ccccc3F)ccc2n1Cc1ccc(Cl)cc1 was read as ADAM10 inh inactive, PLC-gamma1 inh -222.8, ADAM17 inh -282.9, proKLK7 act -5.1 and PLCb3 inh -288.5.
COc1ccc(S(=O)(=O)N2CCc3ccccc3C2)cc1C(=O)O was read as ADAM10 inh -0.7, PLC-gamma1 inh 1.1, ADAM17 inh 0.9, proKLK7 act 0.1 and PLCb3 inh -1.5.
COc1cc2cc(Oc3ccc4ccc(=O)oc4c3)c(=O)oc2cc1OC1OC(COC(=O)CC(C)(O)CC(=O)O)C(O)C(O)C1O (stereo not drawn) was read as ADAM10 inh inactive, PLC-gamma1 inh -199.8, ADAM17 inh -155.6, proKLK7 act 20.7*, PLCb3 inh -261.7, KLK7 act conf 33.6* and EDANS interfere 31.1*.
Screening O=C(CC[C@H]1O[C@@H](n2ccc(=O)[nH]c2=O)[C@H](O)[C@@H]1O)NCCc1c[nH]c2ccccc12 returned ADAM10 inh -6.7, PLC-gamma1 inh 1.8, ADAM17 inh -0.6, proKLK7 act 0.8 and PLCb3 inh 2.5.
